# PKM2 inh: qHTS Assay for Inhibitors of Human Muscle isoform 2 Pyruvate Kinase; hit rate 0.058% among 260,000; purified PKM2, ATP generation, Kinase-Glo luminescence; Pyruvate kinase PKM (Homo sapiens), P14618; Potency, µM (top dose mostly 57.5 µM), most hits filed as inhibitors; active means well fitted inhibition curve with a large enough effect; further: nearly all actives have a fitted effect of over 60% in size
# Target sequence (P14618 whole entry, looked up, canonical isoform): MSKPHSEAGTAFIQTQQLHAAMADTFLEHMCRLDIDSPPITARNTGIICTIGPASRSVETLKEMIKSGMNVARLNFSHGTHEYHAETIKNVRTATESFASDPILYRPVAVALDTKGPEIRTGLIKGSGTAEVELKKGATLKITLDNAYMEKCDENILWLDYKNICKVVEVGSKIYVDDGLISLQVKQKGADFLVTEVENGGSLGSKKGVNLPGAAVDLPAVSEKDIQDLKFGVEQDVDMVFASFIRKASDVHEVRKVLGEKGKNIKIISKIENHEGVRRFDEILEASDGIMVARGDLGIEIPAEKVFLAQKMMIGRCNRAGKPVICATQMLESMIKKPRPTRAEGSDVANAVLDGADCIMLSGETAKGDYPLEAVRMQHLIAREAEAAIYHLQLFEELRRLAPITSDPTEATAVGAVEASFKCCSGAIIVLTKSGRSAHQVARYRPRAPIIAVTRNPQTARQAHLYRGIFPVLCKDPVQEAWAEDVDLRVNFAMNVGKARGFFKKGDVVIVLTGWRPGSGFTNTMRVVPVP
#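 Coupled luciferase luminescence (Kinase-Glo) detects ATP generated from 0.1 mM ADP and 0.5 mM PEP in imidazole buffer pH 7.2 with KCl, MgCl2; 1 h at room temperature. Enzyme at intermediate activity; normalized to uninhibited and no-enzyme controls.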
# A number is an active result; i = inactive. The sample as a whole holds a higher share of hits than the screen did.
SMILES,PKM2 inh
CCCn1c(NC(=O)c2ccco2)nc2ccccc21,i
O=C(COc1ccc(Cl)cc1Cl)Nc1ccccn1,14µM
CNCc1nc2ccccc2[nH]1,i
Cc1nc(NC(=O)c2ccco2)sc1C(=O)O,13µM
O=C1C=CC(=O)N1c1ccc(Sc2ccc([N+](=O)[O-])cc2)cc1,i
COc1ccc(-c2cc(=O)[nH][nH]2)cc1,i
O=C(COc1ccc(Cl)cc1Cl)NCC(=O)N/N=C/c1c[nH]c2ccccc12,i
Cc1ccccc1S(=O)(=O)NCC1CCCO1 (stereo unspecified),i
CC(=O)c1sc(NC(=O)c2ccc(Cn3cc(Br)cn3)o2)nc1C,i
Clc1ccc2nc(CN3CCCc4ccccc43)cn2c1,i
COCCn1c(=O)[nH]c2cc(C(=O)N3CCN(c4cccc(C)c4C)CC3)ccc2c1=O,i
CN(C)c1ccc(N=Nc2nc3ccccc3n2C)cc1,16µM
Cc1ccc(NC(=O)c2cc(-c3ccc(C)o3)nc3ccccc23)cc1,i
CC1=NN(c2ccc([N+](=O)[O-])cc2)C(=O)/C1=C\N(C)C,16µM
COc1ccc(NS(=O)(=O)c2cccc(C(=O)N/N=C/c3ccc(O)cc3)c2)cc1,i
Cc1cc2c(NC(=O)Nc3ccc(C(C)(C)C)cc3)cccc2nn1,i
O=c1[nH]c(C(F)(F)F)nc2ccccc12,i
COc1ccc2c(c1)-c1nc(NC(=O)c3cccs3)sc1CC2,i
O=C(Nc1ccccn1)c1onc2c1CCCC2,14µM
CC(C)c1ccc(N(CC(=O)NCC2CCCO2)C(=O)Cn2nnc(-c3cccs3)n2)cc1 (stereo unspecified),i
COc1cccc(CNc2ccc([N+](=O)[O-])cc2Cl)c1O,i
COc1ccc(NC(=O)Nc2ccccc2C(N)=O)cc1,25µM
Cc1noc(C)c1S(=O)(=O)N1CCC(C(=O)Nc2ccccn2)CC1,i
COC(=O)[C@@]1(Cc2ccc(OC)cc2)[C@H]2c3cc(C(=O)N(C)C)n(Cc4ccc(C)o4)c3C[C@H]2CN1C(=O)c1ccccc1,i
CC(=C\C(=O)O)/C(=C/c1ccc(C)o1)C(=O)O,i
SMILES,PKM2 inh
Cc1cc(C)n2ncc(S(=O)(=O)c3ccccc3)c2n1,i
COC(=O)C1=CN(CC2CCCO2)C=C(C(=O)OC)C1c1cc(OC)c(OC)c(OC)c1 (stereo unspecified),i
C/C=C\C=C/C(=O)Nc1cccc(C2=NOC3(C2)C[C@H](C(N)=O)N(C(=O)Cc2ccc([N+](=O)[O-])cc2)C3)c1 (stereo partly specified),i
CC(=O)C(C(C)=O)c1c(Cl)c(O)c(O)c2c(C(=O)c3ccccc3)coc12,i
O=C(NNC(=O)c1cc2cc(Br)ccc2oc1=O)c1ccc(O)cc1O,i
NC(=O)c1oc2ccccc2c1NC(=O)CCc1ccccc1,i
O=C(COc1ccc(Cl)cc1Cl)NC(=S)Nc1ccc(CN2CCOCC2)cc1,i
CCS(=O)(=O)Nc1ccc(C2=NN(S(C)(=O)=O)C(c3cccs3)C2)cc1 (stereo unspecified),i
CCc1ccccc1Nc1nn2c(=O)c3ccc(C(=O)NCc4ccccn4)cc3nc2s1,i
O=C(CSc1nc2ccc(Cl)cc2[nH]1)c1cccs1,i
Cc1ccc(-c2cc(C(=O)Nc3ccccn3)c3ccccc3n2)o1,i
COc1ccc(-c2cc3c(nn2)-c2ccccc2C3=O)cc1,16µM
O=C(Nc1cccc(S(=O)(=O)N2CCOCC2)c1)c1cnccn1,i
Cc1nn(CC(=O)N/N=C/c2ccc3c(c2)OCO3)c(C)c1Br,i
COc1ccc(NC(=O)/C(Cl)=C(/Cl)S(=O)Cc2ccc(Cl)cc2)cn1 (stereo unspecified),i
CCOC(Cn1ccc(=O)[nH]c1=O)OCC,i
O=C(O)CSc1cc(C(=O)c2ccccc2O)cn2c(=O)c3c4c(sc3nc12)CCCC4,i
O=C(N/N=C/c1ccc(N2CCCCC2)o1)c1ccccc1[N+](=O)[O-],i
Cc1ccc(CNC(=O)[C@H]2C[C@@H]2[C@H](NP(=O)(c2ccccc2)c2ccccc2)c2ccccc2)o1,i
Cc1nc(N=Nc2ccc(O)cc2)n[nH]1,13µM
COc1cc(/C=N/NC(=O)c2cccs2)ccc1O,i
CNc1ccccc1-c1nc2ccccc2n(C)c1=O,i
CC1CCCN(CCOc2ccc3ccccc3c2Br)C1 (stereo unspecified),i
COc1ccc(S(=O)(=O)c2cnc3ccccc3n2)cc1,i
O=C(Nc1ccccc1)c1cc2ccccc2o1,11µM
SMILES,PKM2 inh
Cc1ccc(-c2nc(-c3ccccn3)no2)cc1,10µM
O=C(NCc1cccc(C(F)(F)F)c1)N1CCN(S(=O)(=O)c2ccccc2F)CC1,i
COc1ccc2ccccc2c1C(=O)/C=C\c1ccoc1,i
Cc1cc(OCC(=O)NC(Cc2ccc(Cl)cc2)C(=O)O)c2c(C)c(C)c(=O)oc2c1 (stereo unspecified),i
O=C(/C=C\c1ccco1)c1ccc(NC(=O)c2ccco2)cc1,i
CC(=O)Nc1nnc(-c2ccccn2)o1,i
O=C(COC(=O)C1CCN(S(=O)(=O)c2ccc3c(c2)OCCO3)CC1)Nc1cc(C(F)(F)F)ccc1Cl,i
CS(=O)(=O)c1ccc(NCCc2ccc(S(N)(=O)=O)cc2)c([N+](=O)[O-])c1,i
Cc1nn(-c2nc3ccccc3[nH]2)c(=O)c2ccccc12,16µM
O=C(NCc1ccco1)c1cc2ccc(O)cc2oc1=O,11µM
O=C(CCCc1c[nH]c2ccccc12)N1CCN(S(=O)(=O)c2cccs2)CC1,i
COCCn1c(=S)[nH]c2ccc(N(C)C)cc2c1=O,i
COc1ccc(N2C(=O)CC(Sc3ccccc3C(=O)O)C2=O)c([N+](=O)[O-])c1 (stereo unspecified),i
COc1cccc(CNc2nc3ccccc3n2C)c1O,i
COc1cccc(-n2nnc3c(=O)n(CC(=O)Nc4cc(C)on4)cnc32)c1,i
C/C=C\C=C\C(=O)Nc1cccc(C2=NOC3(C2)C[C@@H](C(N)=O)N(C(=O)C(c2ccccc2)c2ccccc2)C3)c1 (stereo partly specified),i
COC(=O)c1nc(N)sc1-c1ccc(Cl)c(Cl)c1,i
O=c1cc(CSc2nnc(COc3ccccc3Cl)o2)nc2sccn12,i
CCNS(=O)(=O)c1ccc(NC(=O)c2ccc(Cn3cc(Br)cn3)o2)cc1,i
Cc1cc(NC(=O)c2ccco2)ccc1NC(=O)c1ccco1,14µM
CC(=O)Nc1ccc(C(=O)OCc2ccccc2Br)cc1,i
Cc1ccsc1C(=O)N/N=C/c1ccc2c(c1)OCO2,13µM
Cc1ccc(SCC(=O)NC(=O)c2ccc(S(=O)(=O)N(C)C)cc2)cc1C,i
CCc1nc(SCC(=O)Nc2ccc(OC)cc2[N+](=O)[O-])n[nH]1,i
COCCCn1c(SCC(=O)Nc2ccc(NC(=O)c3ccco3)c(OC)c2)nc2ccccc2c1=O,i
SMILES,PKM2 inh
Fc1ccccc1C1CC(c2ccco2)=Nc2ccccc2S1 (stereo unspecified),i
COc1ccc2nc3c(cc2c1)Cc1ccccc1-3,14µM
Cc1c(Br)cc(C(=O)NCc2ccco2)c(C)c1C,i
Cn1c(-c2ccc([N+](=O)[O-])cc2)nc2ccccc21,i
O=[N+]([O-])c1ccc2nc(NS(=O)(=O)c3ccc(F)cc3)sc2c1,i
CCOC(=O)N1CCC(=NNC(=O)COc2ccc(OC)cc2)CC1,i
c1ccc(-c2nc(-c3ccco3)cs2)nc1,i
CC(C)c1ccc2oc3nc(N)c(C(=O)O)cc3c(=O)c2c1,14µM
C=C1C(=O)C=C2CN(C(=O)c3ccccc3)[C@@](Cc3ccc(OC)cc3)(C(=O)OC)[C@@H]12,i

# From PubChem BioAssay
